CYP2C9 activ = CYP2C9 (human) activation | recombinant CYP2C9, luciferin-H conversion, luminescence; stronger effect = higher value; factor 1 = untreated enzyme, 0 = blocked | activation factor at 5 µM | 96,000 tested, 1.4% active | AID 1024;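 active means activation factor of 2 or more for CYP2C9 at a 5 µM dose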;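 further: 0 = sulfaphenazole-blocked wells and 1 = vehicle-only wells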
Target sequence (P11712 whole entry, looked up): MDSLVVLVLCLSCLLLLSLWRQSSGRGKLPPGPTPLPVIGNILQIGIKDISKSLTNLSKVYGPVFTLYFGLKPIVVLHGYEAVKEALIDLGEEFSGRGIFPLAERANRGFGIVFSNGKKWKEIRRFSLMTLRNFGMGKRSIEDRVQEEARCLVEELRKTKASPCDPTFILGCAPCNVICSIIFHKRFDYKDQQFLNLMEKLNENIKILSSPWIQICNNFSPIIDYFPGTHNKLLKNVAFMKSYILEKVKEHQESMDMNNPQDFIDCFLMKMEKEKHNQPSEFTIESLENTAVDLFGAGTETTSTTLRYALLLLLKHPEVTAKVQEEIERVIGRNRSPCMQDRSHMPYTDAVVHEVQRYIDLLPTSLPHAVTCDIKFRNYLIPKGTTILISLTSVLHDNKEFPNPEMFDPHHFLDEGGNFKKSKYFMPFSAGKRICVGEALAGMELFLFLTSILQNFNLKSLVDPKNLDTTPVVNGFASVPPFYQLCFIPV
CYP2C19 inhib = blocks human cytochrome P450 2C19 | CYP2C19 Supersomes, luciferin-H EGE luminescence, 30 min | inhibition, % at 5 µM | 96,000 tested, 21% active | AID 778;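 active means CYP2C19 inhibition above a set limit at 5 µM in the primary screen, cut at about 50% in these data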;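 further: plate controls were negative control wells for no effect and 2.5 mM tranylcypromine positive control for full effect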
CYP2C9 inh = inhibitors of human CYP2C9 | P11712 | CYP2C9 Supersomes, luciferin-H conversion, luminescence | inhibition, % at 5 µM | 96,000 tested, 20% active;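 active means blocking of liver enzyme CYP2C9 beyond about 50% at 5 µM, limit read from the data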
sEH inh = blocks human soluble epoxide hydrolase activity. 91,000 tested, 0.34% active. inhibition, % at 2 µM. P34913. recombinant human sEH enzymatic activity assay; in the data active means inhibition above about 80%
sEH activator = soluble epoxide hydrolase (human) activation. P34913. purified human sEH enzymatic activity, activator screen. activation, % at 2 µM. 91,000 tested, 0.04% active; in the data active means activation above about 37%
CYP2C19 act = activators of human cytochrome P450 2C19 | P33261 | recombinant CYP2C19, luciferin-H EGE luminescence; stronger effect = higher value; 0 = fully inhibited enzyme, 1 = untreated enzyme | activation factor at 5 µM | 96,000 tested, under 10 active;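 active means activation factor of at least 2 at 5 µM in the primary screen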;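 further: 0 = wells with 2.5 mM tranylcypromine and 1 = vehicle-only wells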
Starred values were filed as active, the others as inactive; x = not tested or not shown. Sampled rows, rich in hits. Any-hit rate of the full collection: about 27%.

SMILES	CYP2C9 activ	CYP2C19 inhib	CYP2C9 inh	sEH inh	sEH activator	CYP2C19 act
COc1ccc(NC(=O)CC2C(=O)N(c3cccc(C)c3)C(=O)N2C2CCCCC2)cc1 (stereo not drawn)	0.5	55.8*	46.8	13.5	-11.6	0.4
Cc1ccc(OCC(=O)NNC(=O)C2CCN(c3nc(C)cc(C)n3)CC2)cc1	1	12.4	-0.1	-12.7	17.4	0.9
Cc1cccc(NC(=O)C2CCCN(S(=O)(=O)c3c(C)nn(C)c3C)C2)n1 (stereo not drawn)	0.8	-11.1	16.8	x	x	1.1
CCOc1cc(C)cc2oc(=O)cc(-c3ccccc3)c12	0.5	18.7	54.8*	-15.7	12.3	0.8
O=C(CCSCc1ccccc1F)N1CCN(c2ccccn2)CC1	0.2	50.3*	77.4*	x	x	0.5
COc1cc2nc(SCc3c(C)noc3C)n(CCC3=CCCCC3)c(=O)c2cc1OC	0.3	32.6	74.0*	-7.5	8.1	0.7
CCc1ccccc1N(CC(=O)NCc1ccco1)C(=O)c1snc(C(N)=O)c1N	0.3	95.0*	69.4*	35.1	-34.2	0.1
COCCOC(=O)C1=C(C)NC2=C(C(=O)CCC2)C1c1ccc2c(c1)OCO2 (stereo not drawn)	0	83.5*	95.7*	-6.6	6.2	0.2
Cc1nn(C)c(C)c1/C=N/N=C1\CCC2C3CCc4cc(O)ccc4C3CCC12C (stereo not drawn)	0.7	43.4	29.2	-12.2	14.7	0.6
Cc1ccc(C(=O)N/C(=C/c2cccs2)C(=O)N2CCCCCC2)cc1	0.5	31.6	51.1*	x	x	0.7
Cc1ccc(SCC(=O)NCc2cccnc2)cc1	0.7	18.5	26.7	-8.0	4.9	0.8
COc1ccc(S(=O)(=O)NC2CCCC2)cc1Br	2.4*	97.0*	-135.2	4.5	0.4	0
CCOC(=S)NC(=O)c1sc2ccccc2c1Cl	0.1	3.5	90.5*	1.2	-3.0	1
CC(=O)c1cccc(NC(=O)C2CCN(S(=O)(=O)c3c(C)n[nH]c3C)CC2)c1	0.8	71.4*	18.1	11.2	-11.5	0.3
O=C(OCn1ncc(Cl)c(Cl)c1=O)c1ccccc1Cl	1.2	77.5*	-16.6	-3.2	6.1	0.2
O=C(Cn1c(-c2cscn2)nc2ccccc21)Nc1cc(F)ccc1F	0.5	63.6*	46.0	x	x	0.4
Cc1[nH]n(-c2ccccc2)c(=O)c1S(=O)(=O)c1ccccc1	1.4	88.4*	-43.9	4.1	-2.9	0.1
CCOC(=O)C(NC(=O)CC)(Nc1ccc(S(=O)(=O)Nc2onc(C)c2C)cc1)C(F)(F)F (stereo not drawn)	0.5	-16.0	45.2	-3.6	1.9	1.2
CCC(=O)Nc1cc(NC(=O)CSc2ncc(-c3ccc(F)cc3)n2Cc2ccco2)ccc1C	0.1	91.0*	94.9*	-2.4	0.3	0.1
COC(=O)c1ccc(Cn2cnc3c(cnn3-c3ccc(C)c(C)c3)c2=O)o1	x	x	x	-6.6	7.2	x
COc1ccc2c(c1)c(=O)oc1cc(OCC(=O)NC3CCCCC3)ccc12	0.7	88.8*	31.9	8.5	-9.9	0.1
Cc1ccc(Cn2nnc3c(=O)[nH]c(C4CCN(S(=O)(=O)c5cc(C)ccc5C)CC4)nc32)cc1	0	79.2*	97.2*	-3.4	5.0	0.2
CC(C)CN(C(=O)COC(=O)C12CC3CC(CC(O)(C3)C1)C2)C1CCS(=O)(=O)C1 (stereo not drawn)	1	5.0	-1.1	13.3	-12.9	0.9
O=C1c2ccccc2C2(c3ccccc3)NCCN12 (stereo not drawn)	0.9	8.0	8.4	x	x	0.9
O=C(CCn1c(=O)oc2ccccc21)Nc1ccccc1	1.1	60.7*	-5.8	-14.8	14.3	0.4
SMILES	CYP2C9 activ	CYP2C19 inhib	CYP2C9 inh	sEH inh	sEH activator	CYP2C19 act
Cc1n[nH]c(C)c1S(=O)(=O)N1CCCC(C(=O)NCc2cccs2)C1 (stereo not drawn)	1.1	36.2	-6.3	5.9	-6.3	0.6
Cc1ccc(S(=O)(=O)NNC(=O)C2CCN(Cc3ccccc3)CC2)cc1	x	x	x	-7.0	9.6	x
CC1CCCCC1N1CN=C(Nc2nc3ccccc3s2)NC1 (stereo not drawn)	1.1	4.6	-12.5	4.8	-4.3	1
O=S(=O)(N/N=C1/CC(c2ccccc2)Oc2ccccc21)c1ccc(Br)cc1 (stereo not drawn)	0.4	27.3	64.7*	-9.0	10.6	0.7
CCn1c(NC(=O)Nc2cccc(C)c2C)cc2sccc21	0.7	47.4	26.2	x	x	0.5
CC(C)(C)OC(=O)N1CCC[C@H]1c1nnc(SCc2ccccc2F)o1	0.4	60.6*	59.6*	-10.9	9.0	0.4
CCCn1c(N2CCN(Cc3cccc(C)c3)CC2)nc2c1c(=O)[nH]c(=O)n2C	1	90.4*	-2.6	-1.2	0.2	0.1
O=C(NCCN1C(=O)C2C3C=CC(C3)C2C1=O)Nc1ccc(Br)cc1 (stereo not drawn)	0.4	93.8*	55.3*	x	x	0.1
Cn1c(=O)c2nc(NCc3ccccc3)cnc2n(C)c1=O	0.3	73.8*	73.0*	-7.0	8.8	0.3
COc1ccc(C2SCC(=O)N2CC23CC4CC(CC(C4)C2)C3)cc1 (stereo not drawn)	0.9	-6.5	14.9	-5.1	2.0	1.1
COc1cccc(-c2cc(C(=O)Nc3cc(OC)c(OC)c(OC)c3)no2)c1	0.7	81.1*	30.8	1.1	-1.1	0.2
Cc1ccc(OCC(=O)n2nc(C)cc2C)c(Br)c1	x	x	x	5.9	-4.6	x
C=CCn1c(SCC(=O)Nc2cccc(C)c2)nnc1-c1cnccn1	0.5	95.6*	53.2*	-2.1	0.8	0
Cc1ccc(Nc2nnc(SCC(=O)NCc3ccco3)s2)cc1	0.4	43.5	57.7*	x	x	0.6
CN(C)S(=O)(=O)N1CCN(S(=O)(=O)c2ccccc2)CC1	0.4	79.6*	58.1*	x	x	0.2
CCCN1C(=O)SC(CC(=O)Nc2cccc3ccccc23)C1=O (stereo not drawn)	x	x	x	7.0	-3.0	x
Cc1csc(N(C(=O)c2cccc(S(=O)(=O)N(C)C)c2)c2ccccc2)n1	1	10.6	0.1	x	x	0.9
O=C1CC(=O)N(CCc2ccc(F)cc2)C(=O)N1	0.9	0.5	14.4	0.4	-0.7	1
CC1(C)CC(=O)c2cc(OCC(=O)NCCN3CCOCC3)ccc2O1	0.9	13.0	7.4	-9.2	11.5	0.9
Cc1cccc(N(C(=O)c2csnn2)C(C(=O)NC(C)(C)C)c2cccs2)c1 (stereo not drawn)	0.9	31.0	6.6	5.3	-3.4	0.7
CCN(CC)CCNc1nc2ccccc2n1C	1.1	-16.4	-9.0	-12.7	12.2	1.2
CC1=C(C(=O)NCc2ccccc2)C(c2ccccc2OCC(N)=O)NC(=O)N1 (stereo not drawn)	0.5	-5.5	45.3	0.0	-0.1	1.1
Cc1cc2ccccc2n1CCNC(=O)Cc1cccc2ccccc12	1	21.1	-4.5	x	x	0.8
COc1ccc(CNC(=O)CCn2c(=O)oc3ccccc32)cc1	1	20.2	2.3	-5.8	5.4	0.8

From PubChem
